Data published in the supplement of paper PMC4840960.
± gives the standard deviation of the averaged measurements.

These compounds were tested on E18 rat cortical neuron-glia co-culture (assay: fiber score / MBP score (myelination specific beyond OL differentiation) (ratio); higher = more myelination-specific MBP alignment). Details: 1 µM; treatment time: 8 days (DIV5-DIV13).
In short: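 Library compounds were applied at 1 or 5 µM in myelination medium, DIV5 to DIV13, to primary E18 rat cortical co-cultures grown at 20,000 cells/well in 96-well plates. After 4 % paraformaldehyde fixation and MBP/Olig2/DAPI immunostaining, four 10X fields per well in duplicate wells were scored. Each value is continuous MBP fiber length per Olig2+ nucleus divided by thresholded MBP area × intensity per Olig2+ nucleus.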

Structure (SMILES)	fiber score / MBP score
CCOC(=O)C1=C(C)NC(C)=C(C(=O)OC)C1c1cccc([N+](=O)[O-])c1 (centres undefined) [Nitrendipine]	0.92
CCCN[C@H]1CCc2nc(N)sc2C1 [Pramipexole]	0.851 ± 0.02
CN(C)CCOC(c1ccc(Cl)cc1)c1ccccn1 (centres undefined) [Carbinoxamine]	1.21
OC(c1cc(C(F)(F)F)nc2c(C(F)(F)F)cccc12)C1CCCCN1 (centres undefined) [Mefloquine]	0.726
CCCCC(=O)N(Cc1ccc(-c2ccccc2-c2nnn[nH]2)cc1)[C@H](C(=O)O)C(C)C [Valsartan]	0.885
COc1cc(C[C@@H](CO)[C@H](CO)Cc2ccc(O)c(OC)c2)ccc1O [Secoisolariciresinol]	0.879
CNCCCCOc1ccccc1Cc1ccccc1 [Bifemelane]	0.512
OC(CCN1CCCC1)(c1ccccc1)C1CCCCC1 (centres undefined) [Procyclidine]	1.03
CCOC(=O)[C@H](CCc1ccccc1)N[C@H]1CCc2ccccc2N(CC(=O)O)C1=O [Benazepril]	0.766
CCC[C@@H]1C[C@@H](C(=O)N[C@@H]([C@H]2O[C@H](SC)[C@H](O)[C@@H](O)[C@H]2O)[C@@H](C)O)N(C)C1 [Lincomycin]	0.754
CCc1cccc2c3c([nH]c12)C(CC)(CC(=O)O)OCC3 (centres undefined) [Etodolac]	0.706
O=C(O[C@@H]1Cc2c(O)cc(O)cc2O[C@@H]1c1cc(O)c(O)c(O)c1)c1cc(O)c(O)c(O)c1 [Epigallocatechin gallate]	0.732
Cc1occc(=O)c1O [Maltol]	0.739
CCCCN1CCCCC1C(=O)Nc1c(C)cccc1C (centres undefined) [Bupivacaine]	0.752
